Consider 24 compounds from PubChem BioAssay (EPA / NIEHS).

The term AC50 denotes the concentration at which the activity in the assay is half-maximal.

“And” between values parts separate entries of the source, which are not always exact repeats. Identical values can stand only once. Records with an inconclusive call do not appear. More than one record can exist for a structure, and the calls need not agree. The source made the active and inactive calls. How the source made its calls, unless noted: active means hit-call score of the fitted dose curve at least 0.9, where 1 is the maximum; inconclusive means response in the unintended direction; inactive means score below 0.9.

Read-out in assay [1]: xenobiotic metabolism (CYP1A2), CYP1A2 (gene 1544)
The assay is described as follows: CLD_CYP1A2_48hr: CellzDirect (CLD) Gene Expression Assay for xenobiotic metabolism (CYP1A2) at 48 hours (AID 2283703). The procedure, abridged: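 Primary human hepatocytes from two donor preparations were dosed daily for two days at multiple concentrations in 0.2% DMSO vehicle. CYP1A2 mRNA was measured at 48 hours by chemiluminescent quantitative nuclease protection assay, with gain of signal fitted versus DMSO and cytotoxicity annotated from morphology.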

Read-out in assay [2]: Broad substrate specificity ATP-binding cassette transporter ABCG2 (Homo sapiens) (UniProt Q9UNQ0)
The assay is described as follows: CLD_ABCG2_48hr: CellzDirect (CLD) Gene Expression Assay for ABC Transporter (ABCG2) at 48 hours (AID 2283704).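 On AC50: potency for induction of ABCG2 mRNA above the DMSO baseline.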 Put shortly:
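Primary human hepatocytes from two donors, dosed daily for 2 days, 0.2% DMSO vehicle, several concentrations. ABCG2 mRNA at 48 h by qNPA chemiluminescence, gain fitted versus DMSO; cytotoxicity flagged by morphology.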

Read-out in assay [3]: xenobiotic metabolism (CYP1A1), CYP1A1 (gene 1543)
In words: CLD_CYP1A1_48hr: CellzDirect (CLD) Gene Expression Assay for xenobiotic metabolism (CYP1A1) at 48 hours (AID 2283705). The procedure, abridged: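 Primary human hepatocytes from two donors dosed daily for two days at multiple concentrations, 0.2% DMSO vehicle; CYP1A1 mRNA induction at 48 h by qNPA chemiluminescence. Cytotoxicity noted by phase-contrast morphology.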

Read-out in assay [4]: organic anion transporter (SLCO1B1), SLCO1B1 (gene 10599)
The assay is described as follows: CLD_SLCO1B1_48hr: CellzDirect (CLD) Gene Expression Assay for organic anion transporter (SLCO1B1) at 48 hours (AID 2283707). Put shortly:
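Primary human hepatocytes from two donor preparations dosed daily for two days with multiple concentrations, 0.2% DMSO vehicle. SLCO1B1 mRNA at 48 h by quantitative nuclease protection assay, chemiluminescence; gain-of-signal fitted versus DMSO.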

Read-out in assay [5]: alkyl and aryl transferase (GSTA2), GSTA2 (gene 2939)
In words: CLD_GSTA2_48hr: CellzDirect (CLD) Gene Expression Assay for alkyl and aryl transferase (GSTA2) at 48 hours (AID 2283708).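 Further: active means mRNA induction above DMSO vehicle baseline.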 Put shortly: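 Primary human hepatocytes dosed daily for two days (0.2% DMSO vehicle), harvested at 48 h. GSTA2 mRNA induction measured by quantitative nuclease protection assay with chemiluminescent imaging, fitted for gain of signal relative to DMSO.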

Read-out in assay [6]: sulfotransferase (SULT2A), SULT2A1 (gene 6822)
The assay is described as follows: CLD_SULT2A_48hr: CellzDirect (CLD) Gene Expression Assay for sulfotransferase (SULT2A) at 48 hours (AID 2283710).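 Further: hits raise SULT2A1 transcript above the 0.2% DMSO vehicle baseline.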 The procedure, abridged: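 Primary human hepatocytes (two donor preparations) dosed daily for two days with chemicals at multiple concentrations, vehicle 0.2% DMSO; SULT2A1 mRNA induction at 48 h by quantitative nuclease protection assay, chemiluminescent read-out, fitted for gain of signal versus DMSO.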

Assay [7] in a line: STM_H9_OrnithineISnorm_perc: Stemina devTOX quickPredict H9 human embryonic stem cell (hESC)-based Assay for Ornithine (ORN) Metabolite Biomarker, Normalized (AID 2283712; active means hit-call score of the fitted dose curve at least 0.9, where 1 is the maximum; inactive means score below 0.9;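 further: ornithine released into spent medium during last day measured by mass spectrometry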). Put shortly: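 Cells: undifferentiated H9 hESC. Dosing: 72 h, media replaced every 24 h. Sample: final 24-h conditioned media, 40% acetonitrile. Read: UPLC-HRMS ornithine area vs 13C standard, % DMSO control.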

A short description of assay [8]: STM_H9_CystineISnorm_perc: Stemina devTOX quickPredict H9 human embryonic stem cell (hESC)-based Assay for Cystine (CYSS) Metabolite Biomarker, Normalized (AID 2283713; active means hit-call score of the fitted dose curve at least 0.9, where 1 is the maximum; inactive means score below 0.9). The procedure, abridged: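 Secreted cystine was measured by UPLC-HRMS in H9 hESC medium after 72h compound exposure with 24-hourly replenishment. Values are standard-normalized areas relative to 0.1% DMSO.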

Read-out in assay [9]: Glyceraldehyde-3-phosphate dehydrogenase (Homo sapiens) (UniProt P04406)
In words: CLD_GAPDH_48hr: CellzDirect (CLD) Gene Expression Assay for Baseline Control (Glyceraldehyde 3-phosphate dehydrogenase) at 48 hours (AID 2283706).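 Further: active means higher GAPDH mRNA than DMSO vehicle.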 The procedure, abridged:
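Primary human hepatocytes dosed daily for two days with fresh chemical at multiple concentrations, 0.2% DMSO vehicle; GAPDH mRNA measured at 48 h by quantitative nuclease protection assay with chemiluminescence, fitted upward relative to DMSO as background control.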

Read-out in assay [10]: glucuronosyltransferase (UGT1A1), UGT1A1 (gene 54658)
The assay is described as follows: CLD_UGT1A1_48hr: CellzDirect (CLD) Gene Expression Assay for glucuronosyltransferase (UGT1A1) at 48 hours (AID 2283709).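 Further: actives increase expression relative to DMSO so potency refers to induction.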 Put shortly: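 Human primary hepatocytes dosed daily for two days (0.2% DMSO vehicle), harvested at 48 h. UGT1A1 mRNA induction measured by quantitative nuclease protection assay with chemiluminescence; gain of signal versus DMSO; cytotoxicity flagged from morphology.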

Chain of Glyceraldehyde-3-phosphate dehydrogenase (Homo sapiens) (P04406 whole entry, looked up): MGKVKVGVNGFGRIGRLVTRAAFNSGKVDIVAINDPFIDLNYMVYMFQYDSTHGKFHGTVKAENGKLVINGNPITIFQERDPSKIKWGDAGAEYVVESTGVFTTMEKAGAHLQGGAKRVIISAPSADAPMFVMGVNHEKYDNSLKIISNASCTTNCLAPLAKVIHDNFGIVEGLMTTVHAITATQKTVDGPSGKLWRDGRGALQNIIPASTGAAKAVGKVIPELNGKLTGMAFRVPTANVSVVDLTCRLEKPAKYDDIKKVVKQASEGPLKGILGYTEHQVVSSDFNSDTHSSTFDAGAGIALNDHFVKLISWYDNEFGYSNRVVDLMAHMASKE
Chain of Broad substrate specificity ATP-binding cassette transporter ABCG2 (Homo sapiens) (Q9UNQ0 whole entry, looked up): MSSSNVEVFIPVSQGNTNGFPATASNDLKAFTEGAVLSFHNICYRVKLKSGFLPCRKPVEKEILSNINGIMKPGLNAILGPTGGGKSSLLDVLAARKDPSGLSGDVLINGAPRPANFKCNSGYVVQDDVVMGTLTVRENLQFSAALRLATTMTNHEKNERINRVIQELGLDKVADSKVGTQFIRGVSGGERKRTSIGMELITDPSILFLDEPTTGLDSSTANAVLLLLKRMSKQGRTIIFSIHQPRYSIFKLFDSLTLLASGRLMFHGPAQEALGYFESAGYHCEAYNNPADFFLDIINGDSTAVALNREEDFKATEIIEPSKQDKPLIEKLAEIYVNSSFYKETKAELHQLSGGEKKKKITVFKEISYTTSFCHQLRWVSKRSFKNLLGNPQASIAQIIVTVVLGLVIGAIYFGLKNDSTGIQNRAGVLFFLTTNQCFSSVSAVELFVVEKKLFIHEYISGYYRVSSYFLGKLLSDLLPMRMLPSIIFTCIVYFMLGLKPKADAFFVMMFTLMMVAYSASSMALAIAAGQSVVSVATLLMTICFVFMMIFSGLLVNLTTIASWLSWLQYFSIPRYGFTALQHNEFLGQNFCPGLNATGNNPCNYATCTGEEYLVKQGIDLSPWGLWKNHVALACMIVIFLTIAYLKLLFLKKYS

For `COC(=O)N(OC)c1ccccc1COc1ccn(-c2ccc(Cl)cc2)n1`, the AC50 in [1] is 0.54 µM (active); in assay [2] it was 20 µM (active); in [3] it was 1.9 µM (active); in assay [5], 33.8 µM (active); in [6] it was 9.28 µM (active); in assay [7], 0.85 µM (active). Also, the AC50 in [8] was 0.743 µM (active). Moreover, the result in assay [4] was inactive.
Consider `Fc1ccc(Oc2ccnc3cc(Cl)cc(Cl)c23)cc1`, for which the AC50 in assay [1] was 3.98 µM (active). The compound was called inactive in assay [2], in assay [3], in assay [4], in [5] and in [6].
On to `N#CC(CCc1ccc(Cl)cc1)(Cn1cncn1)c1ccccc1` (stereo not given), for which the figures for the AC50 in [1], in [3] and in assay [6] were 2.3 µM (active), 2.53 µM (active) and 20 µM (active), respectively. Moreover, the outcome in assay [2] and in assay [5] was inactive.
In the case of `COc1nc(C)nc(NC(=O)NS(=O)(=O)c2ccccc2Cl)n1`, the outcome in assay [1], in assay [2], in [3], in assay [9], in assay [4] and in [5] was inactive.
Take `CC1COC(Cn2cncn2)(c2ccc(Oc3ccc(Cl)cc3)cc2Cl)O1` (stereo not given): the concentration at half-maximal activity (AC50) is 0.397 µM (active) in assay [1], 2 µM (active) in assay [3], 3.93 µM (active) in assay [7] and 2.87 µM (active) in assay [8]. Further, the compound was called inactive in assay [2], in assay [9], in [5] and in assay [6].
For the compound `CCCC1COC(Cn2cncn2)(c2ccc(Cl)cc2Cl)O1` (stereo not given), the AC50 in assay [1] was 5.36 µM (active); in assay [3], 20 µM (active); in [7] it was 85.5 µM (active); in [8] it was 33.6 µM (active). Further, the compound was called inactive in [2], in assay [5], in assay [10] and in [6].
On to `COP(=S)(OC)Oc1nc(Cl)c(Cl)cc1Cl`, for which, in [1], the half-maximal activity concentration (AC50) is 5.26 µM (active). Moreover, the call in assay [2], in [3], in assay [9], in assay [4] and in [5] was inactive.
As to `C=CC1(C)OC(=O)N(c2cc(Cl)cc(Cl)c2)C1=O` (stereo not given), in assay [1], the AC50 was 0.966 µM (active). For the same compound, the result in assay [2], in [3], in [9], in [5], in [6] and in assay [7] was inactive. Besides, the outcome in assay [8] was inactive.
`COC(=O)C=C(C)OP(=O)(OC)OC`: the compound was classed as inactive in assay [1], in [2], in [3], in [5] and in assay [6].
`CC(C)(C)c1ccc(CSc2cnn(C(C)(C)C)c(=O)c2Cl)cc1`: the call in assay [1], in assay [2], in assay [3], in assay [9], in [4] and in [5] was inactive. The compound was classed as inactive in [6]. The half-maximal activity concentration (AC50) in [7] was 0.0663 µM (active); in assay [8], 0.171 µM (active).
As for `O=C(O)COc1nc(Cl)c(Cl)cc1Cl`, the compound was called inactive in [1], in assay [2], in [3] and in assay [9].
Turning to `CC(C)C1(C)N=C(c2nc3ccccc3cc2C(=O)O)NC1=O` (stereo not given), the compound was classed as inactive in assay [1], in [2], in assay [3], in [5], in assay [10] and in [6].
In the case of `C=CCC1=C(C)C(OC(=O)C2C(C=C(C)C)C2(C)C)CC1=O` (stereo not given), the outcome in [1], in assay [2], in assay [3], in assay [5] and in assay [6] was inactive.
As for `CNC(=S)S`, the half-maximal activity concentration (AC50) in assay [1] is 20 µM (active). Besides, the compound was called inactive in assay [2], in [3], in [9] and in assay [5].
Regarding `CCCCOC(=O)c1ccccc1C(=O)OCCCC`, the AC50 in assay [1] is 10.6 µM (active) and 11.1 µM (active); in assay [7] it was 76.3 µM (active); in [8], 50 µM (active). Moreover, the result in assay [2], in assay [3], in [9], in [4], in assay [5] and in assay [10] was inactive. Moreover, the result in assay [6] was inactive.
Regarding `CS/C(C)=N/OC(=O)N(C)SN(C)C(=O)O/N=C(\C)SC`, the result in assay [1], in [2], in [3], in assay [4] and in [6] was inactive.
Take `Cc1cc(Cl)ccc1OCC(=O)O`: the outcome in [1] and in [2] was inactive.
For the compound `CN(C)C(=S)SSC(=S)N(C)C`, the AC50 in [1] is 34 µM (active); in assay [3] it was 29.7 µM (active); in [7], 17.7 µM (active); in assay [8] it was 14.5 µM (active). For the same compound, the outcome in assay [2], in assay [9] and in assay [5] was inactive.
`CCNc1nc(Cl)nc(NCC)n1`: the AC50 in assay [1] is 8.97 µM (active); in assay [3], 3.92 µM (active); in assay [7], 0.053 µM (active). Besides, the call in assay [2], in [9], in assay [4], in [6] and in assay [8] was inactive.
Turning to `CCCN(CCC)c1c([N+](=O)[O-])cc(S(N)(=O)=O)cc1[N+](=O)[O-]`, the call in assay [1], in [2], in [4] and in [5] was inactive. In addition, the AC50 in [3] is 28.9 µM (active); in assay [6] it was 6.29 µM (active).
For `O=C(O)c1nc(Cl)ccc1Cl`, the AC50 is 7.28 µM (active) in assay [1] and 4.17 µM (active) in [3]. Further, the outcome in assay [2], in assay [4], in assay [5] and in [6] was inactive.
Regarding `COc1nc(C)nc(NC(=O)NS(=O)(=O)c2ccccc2CCC(F)(F)F)n1`, the half-maximal activity concentration (AC50) in assay [1] was 8.01 µM (active). Besides, the outcome in assay [1], in [2], in assay [3], in [4], in assay [5] and in assay [6] was inactive.
As for `CCCCNC(=O)OCC#CI`, the compound was classed as inactive in assay [1], in assay [2], in assay [3], in assay [9] and in assay [5].
In the case of `CCOc1cc(Oc2ccc(C(F)(F)F)cc2Cl)ccc1[N+](=O)[O-]`, the values for the half-maximal activity concentration (AC50) in assay [1] and in assay [3] were 0.845 µM (active) and 1.01 µM (active), respectively. For the same compound, the result in assay [2], in assay [5] and in [6] was inactive.
